Screening data from PubChem BioAssay.
NADH coupling: blocks coupling enzymes of NAD/NADH assays; IC50, µM (doses to about 10 µM), without a hit: top-dose inhibition; coupled PK/LDH NADH assays, four targets; actives 0.02% (n = 65,000);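 active = single-dose screening hits from any of four coupled enzyme assays that gave an IC50 when retested across doses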;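 note: the DPM-DC format reads NADH fluorescence rather than 340 nm absorbance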
Spn DPM-DC inh: blocks S. pneumoniae diphosphomevalonate decarboxylase; purified DPM-DC, PK/LDH coupled NADH fluorescence; calls only at 10 µM; actives 0.49% (n = 65,000); AID 556;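 active = the 320 compounds with the highest percent inhibition in the single-dose primary screen, excluding strongly autofluorescent ones, cut at about 32% in these data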;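 note: kinetic rate of NADH fluorescence loss reporting ADP formed by the decarboxylase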
Fluor 339 460: intrinsic fluorescence of library compounds, ex339/em460 – biochemical, MLSMR library, data from DPM-DC assay, artefact control, profiling panel. actives 5.5% (n = 65,000). fluorescence fold increase at 10 µM. compound autofluorescence, ex339/em460 nm, NADH buffer; stronger effect = higher value; 1 = no-compound wells, NADH background;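 active = at 10 µM, mean starting fluorescence two-fold or more over control wells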;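 note: signal is the first read of a kinetic run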
Spn MK inh: S. pneumoniae mevalonate kinase inhibition; purified MK, PK/LDH-coupled NADH absorbance 340 nm; inhibition, % at 10 µM; actives 0.48% (n = 65,000);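 active = ranked among the strongest by inhibition in the single 10 µM screen, a fixed top-ranked set picked for dose follow-up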
PMK inhibit: S. pneumoniae PMK inhibition | actives 0.49% (n = 65,000) | inhibition, % at 10 µM | purified PMK, PK/LDH-coupled NADH absorbance 340 nm;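 active = top-ranked compounds by inhibition in the single 10 µM screen, taking a fixed number of the strongest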;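 note: 0% = full reaction with DMSO carrier and 100% = background rate without enzyme reaction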
Abs 340nm: absorbance at 340 nm; 65,000 tested, under 10 active; compound absorbance at 340 nm, fold over control; fold change at 10 µM;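 active = at 10 µM dose, initial 340 nm absorbance at least 2 fold that of control wells; inactive = change under 2 fold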;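 note: initial absorbance extrapolated from kinetic A340 decline of NADH oxidation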
Numbers without * were called inactive; i = inactive; x = not tested or not shown; + = active, no number. Compounds with a hit are over-represented: about 6.3% of the library has one in this group of screens.

SMILES	NADH coupling	Spn DPM-DC inh	Fluor 339 460	Spn MK inh	PMK inhibit	Abs 340nm
COc1ccc(N(Cc2cc3ccccc3[nH]c2=O)C(=O)C2CCCO2)cc1 (configuration not stated)	4.0%	i	1.26	12.0	0.0	1.04
COc1ccc(CCNc2oc(COc3ccccc3F)nc2C#N)cc1OC	6.0%	i	1.12	5.0	13.0	1
CSc1nc(NC(C)(C)C)nc(Oc2ccc(=O)[nH]n2)n1	2.0%	i	1.02	6.0	9.0	0.98
O=C(CS(=O)(=O)Cc1ccccc1)Nc1ncccn1	0.0%	i	1.1	0.0	0.0	1.04
COc1ccc(C)cc1NCc1cccc(OC)c1OC	6.0%	i	1	47.0*	0.0	1.01
Cc1cccc(N2CCN(C(=O)c3cn(C)c(=O)c4c3c3ccccc3n4C)CC2)c1C	6.0%	i	1.89	0.0	15.0	1.04
Cc1cc(C)c(S(=O)(=O)NCc2cn3c(C)csc3n2)cc1C	25.0%	+	1.07	8.0	1.0	1.03
Cc1cc2n(n1)C(c1ccccc1Cl)Nc1ccccc1-2 (configuration not stated)	3.0%	i	1.37	0.0	5.0	1.03
C[C@@H]1C[C@H](O)c2cc(Cl)ccc2N1	4.0%	i	1.02	9.0	13.0	0.99
CC1CCC(NC(=O)C2CCN(C(=O)NC3CCCCC3)CC2)CC1 (configuration not stated)	9.0%	i	1.07	9.0	11.0	1.01
Cc1nc2c(C(=O)NCc3ccco3)cnn2c(C)c1Cc1ccc(F)cc1Cl	6.0%	i	3.11*	0.0	7.0	1.02
CN1CCN(Cc2cc(=O)oc3cc4c(cc23)CCC4)CC1	12.0%	i	1.15	17.0	11.0	0.99
CN(C(=O)c1cccc(C#N)c1)c1nnc(-c2ccncc2)s1	12.0%	i	2.44*	0.0	13.0	1.01
CCOc1ccc(-c2cc3nc(C4CCN(C(=O)OC(C)(C)C)CC4)c(C(=O)O)cn3n2)cc1	9.0%	x	4.4*	0.0	17.0	1.07
O=C(Nc1ccc2oc(-c3ccccc3)nc2c1)c1ccc2c(c1)OCCO2	5.0%	i	3.19*	0.0	12.0	1.04
COCc1nc(-c2ccc(-c3ccc(OC)cc3)nc2OC)no1	2.0%	x	2.13*	2.0	2.0	1.11
c1c2c(cc3sc(N4CCCCC4)nc13)OCO2	8.0%	i	1.12	6.0	18.0	1.01
O=C1CC(c2ccc(F)cc2)Cc2nc(N3CCc4ccccc43)ncc21 (configuration not stated)	13.0%	x	3.82*	7.0	19.0	1.1
O=C(c1noc2c1CCCCC2)N1CCOCC1	11.0%	i	0.91	7.0	15.0	0.96
CCc1cccc(NC(=O)CN(c2ccc(OC)cc2)S(=O)(=O)c2c(C)n[nH]c2C)c1	3.0%	i	1.08	0.0	8.0	0.97
CC(C)(C)CC(=O)Nc1nnc(-c2cccs2)s1	17.0%	+	1.3	0.0	14.0	1.06
COC(=O)c1ccc(Oc2nc3ccccc3n3c(C)nnc23)cc1	3.0%	i	1.13	5.0	4.0	1.01
COc1ccc2c(c1OC)CN(C)CCc1cc3c(cc1C(O)C2)OCO3 (configuration not stated)	12.0%	i	1.11	12.0	25.0*	0.99
CCOC(=O)N1CCN(S(=O)(=O)c2ccc(F)cc2)CC1	7.0%	i	1.16	9.0	12.0	1.03
CCOC(=O)c1cnc(SCC(=O)Nc2ccc(NC(=O)CC)c(OC)c2)nc1N	6.0%	i	1.02	0.0	15.0	1.02
SMILES	NADH coupling	Spn DPM-DC inh	Fluor 339 460	Spn MK inh	PMK inhibit	Abs 340nm
Clc1ccc(C2Nc3ccccc3-n3cccc32)cc1 (configuration not stated)	0.0%	x	2.38*	2.0	0.0	1.01
CCc1noc2c1/C(=N\O)CC(c1ccccc1)C2 (configuration not stated)	6.0%	i	1	2.0	13.0	1.05
CCc1ccc(NC(=O)C(C)Nc2ccc(S(=O)(=O)NC(C)=O)cc2)cc1 (configuration not stated)	8.0%	i	1.03	7.0	18.0	0.99
Cc1cc(=O)c2n(Cc3ccc(Cl)cc3)nc[n+]2[nH]1	1.0%	i	1.13	1.0	1.0	1.02
COCC(=O)N(Cc1cc2cc(OC)ccc2[nH]c1=O)c1ccccc1OC	9.0%	i	2.65*	8.0	0.0	1.03
COc1cc2cc(C(c3nnnn3C3CCCC3)N3CCCCCC3)c(=O)[nH]c2cc1OC (configuration not stated)	4.0%	i	1.56	8.0	11.0	1.04
CCc1cc2c(=O)c(-n3cnc4ccccc43)coc2cc1O	8.0%	x	4.22*	2.0	13.0	1.12
COc1ccc2[nH]c(=O)c(CN(Cc3cccnc3)C(=O)Nc3ccccc3)cc2c1	12.0%	i	2.51*	4.0	13.0	1.05
COC(=O)c1ccccc1NC(=O)n1cc(C)cn1	4.0%	x	3.65*	8.0	0.0	1.08
CCOC(=O)c1[nH]nc(C(=O)c2ccc(Br)cc2)c1O	10.0%	i	1.08	1.0	29.0*	1.07
Cc1ccc(-n2nnc3c(=O)n(CC(=O)NCC4CCCO4)cnc32)cc1 (configuration not stated)	6.0%	i	1.05	6.0	12.0	0.99
O=c1oc2c(CN3CCOCC3)c(O)c(Cl)cc2c2c1CCCC2	11.0%	x	3.8*	9.0	13.0	1.14
O=C1COc2ccccc2N1Cc1ccccc1Cl	5.0%	i	1.1	9.0	7.0	0.99
COc1ccc(C(=O)Nc2ccc3oc(-c4cccc(F)c4)nc3c2)cc1OC	10.0%	x	2.13*	8.0	12.0	1.08
COC(=O)Cc1c(C)c2cc(Cl)c(OC(=O)c3ccco3)cc2oc1=O	7.0%	x	2.11*	12.0	2.0	1.06
COCCNC(=O)C1CCCN(c2nn3c(=O)cc(C)nc3s2)C1 (configuration not stated)	11.0%	i	1.03	0.0	33.0*	1
COc1cc(Cn2c(N)c(C#N)c3nc4ccccc4nc32)cc(OC)c1	3.0%	x	3.9*	6.0	0.0	1.03
CCOC(=O)c1[nH]c(C)c(CN(Cc2ccco2)C(=O)C(F)(F)F)c1C	2.0%	i	1.07	0.0	6.0	1.01
Cc1nn(CCc2nn[nH]n2)c2nc(C(F)(F)F)cc(C(F)(F)F)c12	6.0%	x	4.96*	4.0	8.0	1.02
CSc1nc2nc(C)cc(-c3ccccc3)n2n1	7.0%	i	1.73	10.0	1.0	1.04
Cc1cc(NC(=O)CSc2nnc(-c3ccncc3)n2N)ccc1Br	9.0%	i	1.05	4.0	23.0	1.01
